# Results as given in paper PMC11006913.
# Substitutions are numbered along the chain they refer to.
# Assays:
# Test in all cases: PBM; 200 nM protein, PBS
# Settings in all cases: dsDNA, one strand shown
# SIX6 = target: T1, SIX6 (Homo sapiens, UniProt O95475 114-200, T165A)
# T1 sequence: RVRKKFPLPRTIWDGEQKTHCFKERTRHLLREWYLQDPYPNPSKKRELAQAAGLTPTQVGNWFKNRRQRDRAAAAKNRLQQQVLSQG
# HOXD13 [1] = target: HOXD13 (Homo sapiens, UniProt P35453 263-343, T313R)
# HOXD13 [2] = target: HOXD13 (Homo sapiens, UniProt P35453 263-343, T313A)
# Sequence of HOXD13 (Homo sapiens, UniProt P35453 263-343, T313A) (P35453 263-343 T313A): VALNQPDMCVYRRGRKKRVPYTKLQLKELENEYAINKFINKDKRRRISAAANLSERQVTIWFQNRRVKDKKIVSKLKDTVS
# HOXC9 = HOXC9 (Homo sapiens, UniProt P31274 178-260, R222W)
# Sequence of HOXC9 (P31274 178-260 R222W): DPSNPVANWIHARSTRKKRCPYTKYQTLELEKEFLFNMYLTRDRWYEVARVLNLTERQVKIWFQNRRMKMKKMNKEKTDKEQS
# NKX2-6 [3] = target: T2, NKX2-6 (Homo sapiens, UniProt A6NCS4 118-204)
# T2 sequence: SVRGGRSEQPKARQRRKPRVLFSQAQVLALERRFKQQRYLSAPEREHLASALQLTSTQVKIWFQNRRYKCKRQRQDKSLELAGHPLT
# HOXD13 [4] = target: HOXD13 (Homo sapiens, UniProt P35453 263-343)
# Sequence of HOXD13 (Homo sapiens, UniProt P35453 263-343) (P35453 263-343): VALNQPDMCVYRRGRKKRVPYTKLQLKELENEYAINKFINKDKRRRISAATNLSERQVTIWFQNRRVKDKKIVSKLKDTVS
# CRX = CRX (Homo sapiens, UniProt O43186 26-111, R41L)
# Sequence of CRX (O43186 26-111 R41L): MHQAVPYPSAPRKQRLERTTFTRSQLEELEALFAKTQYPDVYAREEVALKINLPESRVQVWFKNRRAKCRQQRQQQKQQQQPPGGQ
# ALX3 = ALX3 (Homo sapiens, UniProt O95076 139-225, N203S)
# Sequence of ALX3 (O95076 139-225 N203S): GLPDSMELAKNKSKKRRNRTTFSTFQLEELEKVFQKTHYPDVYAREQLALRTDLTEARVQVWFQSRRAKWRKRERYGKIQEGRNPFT
# NKX2-6 [5] = target: T3, NKX2-6 (Homo sapiens, UniProt A6NCS4 118-204, F151L)
# T3 sequence: T2 sequence with F34L
# Sequence of HOXD13 (Homo sapiens, UniProt P35453 263-343, T313R) (P35453 263-343 T313R): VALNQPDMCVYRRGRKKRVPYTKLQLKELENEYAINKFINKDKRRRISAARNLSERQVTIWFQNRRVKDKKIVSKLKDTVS
sequence,measurement,setting,value
GGTGTAGA,binding signal,SIX6,"10.3 upbm affinity estimate (log intensity, higher = more binding, comparable within an allelic series)"
GACACCAA,binding signal,SIX6,"10.5 upbm affinity estimate (log intensity, higher = more binding, comparable within an allelic series)"
AAGGTGTC,binding signal,SIX6,"10.5 upbm affinity estimate (log intensity, higher = more binding, comparable within an allelic series)"
GACACCGA,binding signal,SIX6,"10.4 upbm affinity estimate (log intensity, higher = more binding, comparable within an allelic series)"
GTGTCACA,binding signal,SIX6,"10.7 upbm affinity estimate (log intensity, higher = more binding, comparable within an allelic series)"
ATATAAAT,binding signal,HOXD13 [1],"10.8 upbm affinity estimate (log intensity, higher = more binding, comparable within an allelic series)"
same,binding signal,HOXD13 [2],"11.6 upbm affinity estimate (log intensity, higher = more binding, comparable within an allelic series)"
same,binding signal,HOXC9,"11 upbm affinity estimate (log intensity, higher = more binding, comparable within an allelic series)"
GATTATGA,binding signal,NKX2-6 [3],"11.2 upbm affinity estimate (log intensity, higher = more binding, comparable within an allelic series)"
CTAAGTTA,binding signal,NKX2-6 [3],"11.2 upbm affinity estimate (log intensity, higher = more binding, comparable within an allelic series)"
TTGTAAAA,binding signal,HOXD13 [1],"10.7 upbm affinity estimate (log intensity, higher = more binding, comparable within an allelic series)"
same,binding signal,HOXD13 [4],"11.8 upbm affinity estimate (log intensity, higher = more binding, comparable within an allelic series)"
same,binding signal,HOXD13 [2],"11.6 upbm affinity estimate (log intensity, higher = more binding, comparable within an allelic series)"
AGTGTCAA,binding signal,SIX6,"10.3 upbm affinity estimate (log intensity, higher = more binding, comparable within an allelic series)"
TCTATAAA,binding signal,HOXD13 [1],"11 upbm affinity estimate (log intensity, higher = more binding, comparable within an allelic series)"
same,binding signal,HOXD13 [4],"12.2 upbm affinity estimate (log intensity, higher = more binding, comparable within an allelic series)"
same,binding signal,HOXD13 [2],"11.9 upbm affinity estimate (log intensity, higher = more binding, comparable within an allelic series)"
same,binding signal,HOXC9,"11 upbm affinity estimate (log intensity, higher = more binding, comparable within an allelic series)"
GCAAGACC,binding signal,HOXD13 [1],"9.62 upbm affinity estimate (log intensity, higher = more binding, comparable within an allelic series)"
same,binding signal,HOXD13 [4],"9.57 upbm affinity estimate (log intensity, higher = more binding, comparable within an allelic series)"
same,binding signal,HOXD13 [2],"9.69 upbm affinity estimate (log intensity, higher = more binding, comparable within an allelic series)"
GTACTAGA,binding signal,NKX2-6 [3],"12.1 upbm affinity estimate (log intensity, higher = more binding, comparable within an allelic series)"
CGACACCG,binding signal,SIX6,"10.2 upbm affinity estimate (log intensity, higher = more binding, comparable within an allelic series)"
GTGTCATA,binding signal,SIX6,"10.8 upbm affinity estimate (log intensity, higher = more binding, comparable within an allelic series)"
AGGGTGTC,binding signal,SIX6,"10.5 upbm affinity estimate (log intensity, higher = more binding, comparable within an allelic series)"
GAGTGTCA,binding signal,SIX6,"10.3 upbm affinity estimate (log intensity, higher = more binding, comparable within an allelic series)"
CAATTCAA,binding signal,NKX2-6 [3],"11.8 upbm affinity estimate (log intensity, higher = more binding, comparable within an allelic series)"
ATTGACAC,binding signal,SIX6,"10.5 upbm affinity estimate (log intensity, higher = more binding, comparable within an allelic series)"
TAATATAA,binding signal,HOXD13 [1],"10.8 upbm affinity estimate (log intensity, higher = more binding, comparable within an allelic series)"
same,binding signal,HOXD13 [2],"11.6 upbm affinity estimate (log intensity, higher = more binding, comparable within an allelic series)"
same,binding signal,HOXC9,"11 upbm affinity estimate (log intensity, higher = more binding, comparable within an allelic series)"
AACACTCC,binding signal,NKX2-6 [3],"11.3 upbm affinity estimate (log intensity, higher = more binding, comparable within an allelic series)"
GTGTCAAA,binding signal,SIX6,"10.3 upbm affinity estimate (log intensity, higher = more binding, comparable within an allelic series)"
GGGTGTAA,binding signal,SIX6,"10.4 upbm affinity estimate (log intensity, higher = more binding, comparable within an allelic series)"
CGCCGCCC,binding signal,HOXD13 [1],"9.48 upbm affinity estimate (log intensity, higher = more binding, comparable within an allelic series)"
same,binding signal,HOXD13 [4],"9.53 upbm affinity estimate (log intensity, higher = more binding, comparable within an allelic series)"
same,binding signal,HOXD13 [2],"9.6 upbm affinity estimate (log intensity, higher = more binding, comparable within an allelic series)"
AATTACGC,binding signal,NKX2-6 [3],"11.3 upbm affinity estimate (log intensity, higher = more binding, comparable within an allelic series)"
ATTTTATA,binding signal,HOXD13 [1],"10.9 upbm affinity estimate (log intensity, higher = more binding, comparable within an allelic series)"
same,binding signal,HOXD13 [4],"11.8 upbm affinity estimate (log intensity, higher = more binding, comparable within an allelic series)"
same,binding signal,HOXD13 [2],"11.9 upbm affinity estimate (log intensity, higher = more binding, comparable within an allelic series)"
same,binding signal,HOXC9,"11.1 upbm affinity estimate (log intensity, higher = more binding, comparable within an allelic series)"
GGTGTCGA,binding signal,SIX6,"10.5 upbm affinity estimate (log intensity, higher = more binding, comparable within an allelic series)"
CCGGCCCA,binding signal,HOXD13 [1],"9.49 upbm affinity estimate (log intensity, higher = more binding, comparable within an allelic series)"
same,binding signal,HOXD13 [4],"9.55 upbm affinity estimate (log intensity, higher = more binding, comparable within an allelic series)"
same,binding signal,HOXD13 [2],"9.54 upbm affinity estimate (log intensity, higher = more binding, comparable within an allelic series)"
AGTGTCAC,binding signal,SIX6,"10.4 upbm affinity estimate (log intensity, higher = more binding, comparable within an allelic series)"
CGGGTGTC,binding signal,SIX6,"10.4 upbm affinity estimate (log intensity, higher = more binding, comparable within an allelic series)"
GTTATTAA,binding signal,HOXD13 [1],"10.7 upbm affinity estimate (log intensity, higher = more binding, comparable within an allelic series)"
same,binding signal,CRX,"10.4 upbm affinity estimate (log intensity, higher = more binding, comparable within an allelic series)"
same,binding signal,ALX3,"8.66 upbm affinity estimate (log intensity, higher = more binding, comparable within an allelic series)"
CGTAATAA,binding signal,NKX2-6 [3],"11 upbm affinity estimate (log intensity, higher = more binding, comparable within an allelic series)"
GGTGTAAA,binding signal,SIX6,"10.4 upbm affinity estimate (log intensity, higher = more binding, comparable within an allelic series)"
AAGGTGTA,binding signal,SIX6,"10.1 upbm affinity estimate (log intensity, higher = more binding, comparable within an allelic series)"
GCAGTCCC,binding signal,NKX2-6 [3],"9.36 upbm affinity estimate (log intensity, higher = more binding, comparable within an allelic series)"
same,binding signal,NKX2-6 [5],"9.32 upbm affinity estimate (log intensity, higher = more binding, comparable within an allelic series)"
GTTGATGA,binding signal,NKX2-6 [3],"10.9 upbm affinity estimate (log intensity, higher = more binding, comparable within an allelic series)"
same,binding signal,NKX2-6 [5],"9.75 upbm affinity estimate (log intensity, higher = more binding, comparable within an allelic series)"
ACACCCGT,binding signal,NKX2-6 [3],"8.98 upbm affinity estimate (log intensity, higher = more binding, comparable within an allelic series)"
same,binding signal,NKX2-6 [5],"9.33 upbm affinity estimate (log intensity, higher = more binding, comparable within an allelic series)"
ATACTTAG,binding signal,NKX2-6 [3],"13.1 upbm affinity estimate (log intensity, higher = more binding, comparable within an allelic series)"
same,binding signal,NKX2-6 [5],"10.4 upbm affinity estimate (log intensity, higher = more binding, comparable within an allelic series)"
